Calb FLC – affects C. albicans growth with fluconazole; AID 1979; 300,000 compounds, 0.57% hits; C. albicans CaCi-2 (fluconazole-resistant clinical isolate) + fluconazole, Alamar Blue growth, 48 h; growth inhibition, % (concentration not given with the values);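 active = growth inhibition above about 58% in most replicates, limit read from the data, passing the limit was not always enough; inconclusive = exactly half the replicates above a set limit; inactive = most replicates below a set limit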;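 also: all wells also contain fluconazole at 8 µg/ml as a sub-toxic cotreatment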
PP1 inh – blocks human PP1-alpha phosphatase, a PP5 counter-screen | purified PP1alpha, OMFP fluorescence | inhibition, % at 6.7 µM | 320,000 compounds, 0.9% hits | AID 2235;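 active = inhibition above the mean inhibition of all tested compounds plus 3 SD, computed separately for each screening campaign, cut at about 15% in these data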
Target sequence (P62136 whole entry, looked up): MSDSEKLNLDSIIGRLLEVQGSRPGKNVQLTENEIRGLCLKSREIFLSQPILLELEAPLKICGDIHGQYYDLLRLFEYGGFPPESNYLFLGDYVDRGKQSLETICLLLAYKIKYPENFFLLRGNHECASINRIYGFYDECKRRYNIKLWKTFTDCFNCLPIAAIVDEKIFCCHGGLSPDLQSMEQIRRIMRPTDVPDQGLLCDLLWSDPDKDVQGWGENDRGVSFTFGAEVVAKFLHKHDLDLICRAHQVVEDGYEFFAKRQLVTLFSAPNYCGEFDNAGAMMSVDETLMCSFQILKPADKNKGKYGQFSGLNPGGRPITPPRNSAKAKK
ALR inh – blocks human ALR sulfhydryl oxidase activity. purified ALR, DTT oxidation, H2O2 HRP-luminol luminescence. 290,000 compounds, 3.8% hits. inhibition, % (concentration not given with the values);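 active = mean replicate inhibition above about 79%, with every replicate also reaching it, limit read from the data; inconclusive = only one of the two criteria met; inactive = mean below limit and not every replicate reaching it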
Target sequence (P55789 whole entry, looked up): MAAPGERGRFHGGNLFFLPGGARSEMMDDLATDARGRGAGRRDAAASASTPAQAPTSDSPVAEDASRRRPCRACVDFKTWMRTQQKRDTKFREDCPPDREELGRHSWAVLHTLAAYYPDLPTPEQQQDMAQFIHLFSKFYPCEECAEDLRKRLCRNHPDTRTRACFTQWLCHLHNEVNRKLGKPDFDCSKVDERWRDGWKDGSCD
PP5 primary – inhibitors of human protein phosphatase 5 (PP5); P53041; purified PP5c, OMFP substrate fluorescence; inhibition, % at 6.7 µM; 320,000 compounds, 0.18% hits; AID 1987;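 active = inhibition above the campaign's mean inhibition across all tested compounds plus 3 SD, cut at about 9.5% in these data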
CSC inhib – cancer stem cell inhibition; cancer stem cell-like cells viability, luminescence; inhibition, % at 7.5 µM; 300,000 compounds, 1.1% hits; in the data active = inhibition above about 75%; inconclusive = no clear call, values can overlap the other calls; tested in HMLE shEcad cells
Numbers stand for hits; . = inactive; ? = inconclusive; / = no result given; ! = repeats disagree. The list is not random: actives were taken first. Their share in the collection is about 5.4%.

SMILES | Calb FLC | PP1 inh | ALR inh | PP5 primary | CSC inhib
CC1CCc2c(sc3ncnc(N4CCOCC4)c23)C1 (stereo not drawn) | 87.8 | . | . | . | .
CC(=O)c1ccc(OCC(O)CN2CCN(c3ccc(F)cc3)CC2)cc1 (stereo not drawn) | . | . | 98 | . | .
CC(=O)N/C(=C\c1ccccc1)C(=O)OCC(=O)N1CCCCCC1 | . | . | . | . | .
COc1ccc(/C=N\NC(=O)c2ccccc2F)cc1COc1ccc(F)cc1F | . | . | . | . | .
COc1ccc(NC(=O)COC(=O)c2ccc3ccccc3n2)cc1OC | / | / | . | / | .
COC(=O)c1sc(-c2ccc(C(C)(C)C)cc2)cc1NC(=O)COCC(=O)O | ? | . | 98 | . | .
CN(C)CCCn1c2c(c(SCC(=O)Nc3ccc4c(c3)OCO4)nc1=O)CCC2 | . | . | 98 | . | .
O=C(NCC(c1cccnc1)N1CCN(c2ccccc2)CC1)c1ccc2c(c1)OCO2 (stereo not drawn) | . | . | 99 | . | .
Cc1cc(C)n(-c2nc(NCCCN(C)C)c3c4c(sc3n2)COC(C)(C)C4)n1 | . | . | . | . | .
CNC(=S)Nc1ccc(Nc2ccccc2)cc1 | . | . | 99 | . | /
Cc1ccc(C(=O)NCC(c2ccco2)N2CCc3ccccc32)cc1 (stereo not drawn) | . | . | 77 | . | .
OCCOCCOc1ccccc1OCCOCCO | . | . | . | . | .
Cc1ccc(OCCn2ncc3ccccc3c2=O)c(C)c1 | . | . | . | . | .
CCc1ccc2c(c1)C1(NN=C(c3ccc(C)cc3)S1)C(=O)N2 (stereo not drawn) | . | . | . | . | .
COc1cc(/C=N/Nc2ccc(C(=O)O)cc2)ccc1O | . | . | 99 | . | .
O=S(=O)(N[C@H]1C[C@@H](NS(=O)(=O)OCC(Cl)(Cl)Cl)C2CCCCC21)OCC(Cl)(Cl)Cl (stereo partly drawn) | . | . | . | . | 76
N#Cc1ccc(C(=O)Nc2nnc(-c3cccs3)o2)cc1 | . | . | . | . | .
CCN(CC)CCCn1c2c(c(SCC(=O)Nc3cccc(C(C)=O)c3)nc1=O)CCC2 | . | . | 99 | . | .
Nc1nc(=S)c2ncn(C3OC(CO)C(O)C3O)c2[nH]1 (stereo not drawn) | . | . | . | . | 90
CN(C(=O)CN1C(=O)NC2(CCc3ccccc32)C1=O)C1CCCCC1 (stereo not drawn) | / | / | . | / | .
c1ccc(NCC2OCc3ccccc3CO2)cc1 | . | . | 97.7 | . | .
COc1ccc(NS(=O)(=O)c2cccc(C(=O)N(C)Cc3ccc(SC)cc3)c2)cc1 | . | . | . | . | .
CCOc1ccccc1N1CCN(Cc2ccco2)CC1 | . | . | . | . | .
O=C(NCC(c1ccco1)N1CCc2ccccc21)c1ccccc1F (stereo not drawn) | . | . | 98 | . | .
COc1ccc2[nH]c(C(=O)N3CCCN(Cc4ccc(F)cc4)CC3)cc2c1 | . | . | . | . | .
SMILES | Calb FLC | PP1 inh | ALR inh | PP5 primary | CSC inhib
Clc1ccc(C2=Nn3c(nnc3-c3n[nH]c4c3CCC4)SC2)cc1 | . | . | . | . | .
Cc1ncc(CN2CCCC(C(=O)Nc3ccc(-c4cccc(F)c4)cc3)C2)cn1 (stereo not drawn) | . | . | . | . | .
COc1cc(/C=N/NC(=O)c2cccc(NC(=O)c3ccccc3Cl)c2)ccc1O | . | . | 88 | . | .
COc1cc2c(cc1O)CCN(C(=O)CSc1nncn1C)[C@@H]2C | / | . | 81.7 | . | .
COc1cc(CNc2ccc3[nH]c(=O)[nH]c3c2)ccc1OCc1ccc(F)cc1 | . | . | 89 | . | .
Cc1ccc(N/N=C2\CCS(=O)(=O)c3sccc32)cc1 | ? | . | 99 | . | .
O=C(C[n+]1ccccc1)NNc1ccccc1 | . | . | / | . | 114
Cc1nn(Cc2cccc(C(=O)NN)c2)c(C)c1Cl | . | . | 97 | . | .
CCCc1nc2oc3cc(OC)ccc3c(=O)c2c(=O)n1CCc1ccccc1 | . | . | . | . | .
COc1cc(/C=N/NC(=O)NC2CCCCC2)ccc1O | ? | . | 99.1 | . | .
O=C(NCc1cccnc1)Nc1ccc(Cl)c(Cl)c1 | . | . | . | . | .
O=C(NCCC(=O)N1CCN(c2ncccn2)CC1)c1ccccc1Cl | . | . | . | . | .
Cc1cccnc1Sc1c([N+](=O)[O-])ncn1C | . | . | . | . | .
COc1ccc(C(=O)OCC(=O)N2CCOCC2)cc1S(=O)(=O)N1CCOCC1 | / | . | . | . | /
NC(=O)c1cc2cc(Cl)ccc2oc1=O | . | . | . | . | .
COc1ccc(OC)c(S(=O)(=O)NCCCN2CCOCC2)c1 | / | / | . | / | .
CCOc1ccc(NC(=O)CSC2=NCCN2)cc1 | . | . | 99 | . | .
NC(=O)CC(NC(=O)c1ccccc1)c1ccc(N2CCN(c3ccccn3)CC2)c([N+](=O)[O-])c1 (stereo not drawn) | . | . | . | . | .
Cc1ccc2nc(N3C(=O)C(O)=C(C(=O)c4ccco4)C3c3ccc(O)cc3)sc2c1 (stereo not drawn) | . | 15.2 | / | . | .
Cc1ccc(NC(=O)CSc2nc(N)cc(N)n2)cc1S(=O)(=O)N1CCOCC1 | . | . | . | . | .
C#CCOCCOCCOCCNc1nc(N2CCN(C(=O)C(Cc3ccc(O)cc3)n3cc(C(N)C(C)CC)nn3)CC2)nc(N2CCN(C(=O)C(Cc3ccc(O)cc3)n3cc(C(N)C(C)CC)nn3)CC2)n1 (stereo not drawn) | . | . | . | . | .
O=C(CSc1nnc(NC(=O)c2c(F)cccc2F)s1)NCC1CCCO1 (stereo not drawn) | . | . | . | . | .
Cc1ccc(C(=O)NCCc2nnc3ccc(SCC(=O)Nc4ccc(C)cc4C)nn23)cc1 | . | . | . | . | .
CCOC(=O)CS(=O)(=O)c1nc(-c2ccccc2)cc(C(F)(F)F)n1 | . | . | 98 | . | 99
COc1cc(/C=N/NC(=O)c2ccc(Cn3cc([N+](=O)[O-])cn3)o2)cc(Br)c1O | . | . | 95.9 | . | .
SMILES | Calb FLC | PP1 inh | ALR inh | PP5 primary | CSC inhib
Cc1cccc(C)c1NC(=O)c1c(O)c2ccccc2[nH]c1=O | . | . | . | . | .
Cc1cccc(C(=O)NCC(c2ccco2)N2CCc3ccccc32)c1 (stereo not drawn) | . | . | . | . | .
COc1cccc(NC(=S)NNC(=O)Cn2nc(C(F)F)cc2C(F)F)c1 | . | . | 84.4 | . | .
O=C(c1noc2c1CCc1ccccc1-2)N1CCOCC1 | . | . | . | . | .
O=C(CSC1=NS(=O)(=O)c2ccccc21)Nc1ccccc1 | . | . | 98.7 | . | .
Cc1cccc(NC(=O)CN(C)S(=O)(=O)c2ccc(Cl)cc2)n1 | . | . | . | . | .
O=C(Cn1nnc(-c2cccs2)n1)N1CCOCC1 | . | . | . | . | .
O=C(CSc1nc2[nH]c(=O)cc(O)c2s1)Nc1cc(Cl)cc(Cl)c1 | . | . | 99 | . | .
CC(C)c1ccc(NS(=O)(=O)c2cccc3cccnc23)cc1 | . | . | . | . | .
C/C(=N\NC(=S)Nc1ccc(F)cc1)C1CC1 | ? | . | 98 | . | .
COc1cc(/C=N/NC(=O)c2cc(C3CC3)[nH]n2)ccc1O | . | . | 99.0 | . | .
CC(NC(=O)c1ccccc1NS(C)(=O)=O)c1ccccc1 (stereo not drawn) | . | . | . | . | .
